C8 TRAIL sens: caspase-8 TRAIL sensitization | NB7+C8 cells + TRAIL, ATPlite viability luminescence | inhibition (viability loss, TRAIL sensitization), % at 10 µM | hit rate 1% among 360,000;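 active = compounds causing at least 50% loss of cell viability in the single-dose screen, relative to plate controls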
PPC-1+TRAIL kill: kills PPC-1 cancer cells in the presence of TRAIL | PPC-1 cells + TRAIL, ATPLite viability luminescence | cell killing (% activity), % at 4 µM or 5 µM | hit rate 0.41% among 220,000;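 active = cell killing above 50% in the first pass at 4 µM, then a duplicate retest at 5 µM averaging 50% or more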;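 also: plate controls were cells with TRAIL plus DMSO for no effect and medium-only wells lacking cells for full effect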
SENP7 inh: blocks the human protease SENP7. recombinant SENP7, Z-RLRGG-aminoluciferin luminescence, 40 min. inhibition, % at 5 µM. hit rate 1.5% among 330,000;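 active = inhibition above about 50% at the single test dose, limit read from the data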;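 also: plate controls were DMSO with enzyme for no effect and no enzyme buffer wells for full effect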
Target sequence (Q9BQF6 706-1050 limits assumed): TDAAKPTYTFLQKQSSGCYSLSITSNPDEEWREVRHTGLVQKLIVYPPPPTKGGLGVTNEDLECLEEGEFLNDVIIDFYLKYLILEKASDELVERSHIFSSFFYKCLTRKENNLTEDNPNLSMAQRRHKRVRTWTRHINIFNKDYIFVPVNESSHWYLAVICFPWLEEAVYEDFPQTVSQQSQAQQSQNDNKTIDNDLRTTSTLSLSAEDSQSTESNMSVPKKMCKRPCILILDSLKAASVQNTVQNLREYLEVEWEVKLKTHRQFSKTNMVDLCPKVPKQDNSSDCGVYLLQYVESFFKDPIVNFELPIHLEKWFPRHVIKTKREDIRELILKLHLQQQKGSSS
SENP6 inh: inhibitors of human SENP6 protease; Q9GZR1; hit rate 1.8% among 330,000; inhibition, % at 10 µM; Recombinant SENP6 catalytic domain, aminoluciferin luminescence;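 active = inhibition above about 50% at the single tested dose, limit read from the data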;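 also: plate controls were DMSO wells with enzyme for no effect and DMSO wells lacking enzyme for full effect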
SENP8 block-1: inhibitors of human SENP8 protease; inhibition, % at 10 µM; hit rate 1.2% among 330,000; Q96LD8; purified SENP8, Z-RLRGG-aminoluciferin cleavage, luminescence; in the data active = inhibition above about 50%
Target sequence (Q96LD8 whole entry, looked up): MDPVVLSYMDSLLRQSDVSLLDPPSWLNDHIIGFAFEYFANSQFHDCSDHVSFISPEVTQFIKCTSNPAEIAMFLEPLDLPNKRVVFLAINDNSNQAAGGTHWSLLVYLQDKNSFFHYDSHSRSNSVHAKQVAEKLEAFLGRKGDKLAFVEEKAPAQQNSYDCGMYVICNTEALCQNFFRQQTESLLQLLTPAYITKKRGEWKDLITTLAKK
SENP8 block-2: blocks human SENP8 cleavage of Nedd8 substrate | Q96LD8 | recombinant SENP8, Nedd8 substrate fluorescence | inhibition, % at 20 µM | hit rate 0.64% among 360,000; in the data active = inhibition mostly above about 40%, no sharp cut-off; inactive = mostly below about 27%
Active calls of the source: *; i = inactive; . = no result shown. A selection: hits, their analogues and other compounds. The true share with any hit is near 3%.

SMILES | C8 TRAIL sens | PPC-1+TRAIL kill | SENP7 inh | SENP6 inh | SENP8 block-1 | SENP8 block-2
Cc1ccc(-c2nnc(/C=C/c3ccccc3)o2)cc1 | 5 | 24 | -2 | 76* | 42 | -391
CC(C)[n+]1ccn(C2=C([O-])c3ccccc3C(=O)/C2=N\S(=O)(=O)c2ccccc2)c1 | 35 | 16 | 16 | 43 | 16 | 86*
CCCCc1ccc(NC(=O)CSc2nnc(CNC(=O)c3ccco3)o2)cc1 | -8 | . | 1 | 4 | -9 | 8
Nc1nc(-c2ccccc2)c(N=Nc2cccnc2)s1 | -9 | 23 | -7 | -28 | -9 | 48*
O=C(CNc1cccc2ccccc12)N/N=C/c1ccc[nH]1 | -16 | 6 | -2 | 7 | 6 | -359
CN(C)c1ccc(N=Nc2nccs2)cc1 | 77* | . | . | . | . | 37
O=C1NC(=Nc2ccccc2)S/C1=C\c1cccs1 | 8 | -5 | 43 | 69* | 59* | 17
CC(=O)c1cccc(-c2ccnc3c2CC(C(=O)Nc2ccc(C(C)C)cc2)O3)c1 (configuration not stated) | 11 | . | . | . | . | 19
CCCCN(C(=O)C(C)Oc1cccc(Cl)c1)c1c(N)n(CCC)c(=O)[nH]c1=O (configuration not stated) | 4 | . | -8 | -5 | -6 | 6
CCOc1ccccc1N1CC(C(=O)N(CC)CC(=O)Nc2ccc3c(c2)OCCO3)CC1=O (configuration not stated) | 0 | . | 1 | -6 | -12 | 1
C=CCSc1nnc(NC(=O)c2ccc3c(c2)OCCO3)s1 | 31 | . | . | . | . | -106
Cc1nc(-c2ccc(O)c(O)c2)cs1 | 11 | -3 | 8 | -4 | 1 | 35
COc1ccc(C(=O)N/N=C/c2cccnc2)cc1 | 52* | . | 4 | 3 | 5 | 14
O=C(NCCCN1CCN(c2ccccc2F)CC1)Nc1ccc(F)cc1 | -9 | -2 | -4 | -6 | -4 | 8
Cc1ccc(/C=C/C(=O)NC2=NCCS2)cc1 | 76* | 50 | 7 | 12 | 3 | 12
CCc1cccc(NC(=O)C2CCCN2S(=O)(=O)c2ccccc2C(F)(F)F)c1 (configuration not stated) | 7 | . | -9 | 0 | 3 | 6
CCn1c2ccccc2nc2cc3c(cc21)c(Cl)c(=O)c1ccccc13 | 79* | . | . | . | . | 81*
CC(=O)NC1=C(Nc2ccc(N(C)C)cc2)C(=O)c2ccccc2C1=O | 30 | . | 5 | 38 | 14 | 44*
Cc1ccc(NNC(=O)c2ccc(Cl)cc2)nn1 | -6 | 18 | -1 | -11 | 2 | 7
CCOc1ccc(-n2nnnc2-c2nc3ccccc3s2)cc1 | 63* | 19 | -9 | 15 | 9 | -402
COCCN(C(=O)COC(=O)c1c(NC(C)=O)sc(C)c1C)c1c(N)n(Cc2ccccc2)c(=O)[nH]c1=O | 51* | . | 4 | 5 | 1 | -85
CCOc1ccccc1C=C1SC(=S)N(CC)C1=O | 73* | . | . | . | . | 36*
CCOC(=O)c1[nH]c2cc(OC)c(OC)cc2c1N | -10 | 7 | 2 | 0 | -4 | -275
CCc1ccc(Nc2nnc(SCC(=O)Nc3cccc(S(=O)(=O)NC4=NCCCCC4)c3)s2)cc1 | 64* | 51* | -1 | 1 | -20 | 20
O=C(CC1CCCCC1)c1c(O)c2ccccc2oc1=O | 54* | -2 | 0 | 16 | -12 | 11
SMILES | C8 TRAIL sens | PPC-1+TRAIL kill | SENP7 inh | SENP6 inh | SENP8 block-1 | SENP8 block-2
Fc1ccc(Nc2nnc(-c3ccncc3)s2)cc1Cl | -3 | . | . | . | . | i
CCCc1cc(=O)[nH]c(SCC(=O)Nc2cc(S(=O)(=O)N3CCCCC3)ccc2C)n1 | 50* | . | 5 | 5 | 1 | 7
CCc1nnc(NS(=O)(=O)c2ccc(N=Cc3c(C)[nH]n(-c4ccc(C)c(C)c4)c3=O)cc2)s1 | 56* | 44 | -5 | 14 | -8 | 25
CN1CCN(C(=O)C2=NOC3(C2)C(=O)Nc2ccccc23)CC1 (configuration not stated) | 52* | . | . | . | . | 9
CC1=NN(c2ccc(N)cc2)C(=O)C1 | -8 | 9 | 18 | 28 | 5 | 68*
Cc1ccc2nc(-c3ccc(SCC(=O)N4CCc5ccccc54)nc3)[nH]c2c1 | 65* | 56* | 3 | 20 | -6 | -417
O=S1(=O)NC(=NCCc2ccccn2)c2ccccc21 | -2 | -6 | 2 | -4 | -12 | 6
C=CCN(c1ccccc1)S(=O)(=O)c1cccc(C(=O)NCC2CCCO2)c1 (configuration not stated) | -12 | . | 10 | 0 | -5 | -3
CS(=O)(=O)c1ccccc1-c1nnc(NC(=O)c2cccc(N3C(=O)CCC3=O)c2)o1 | -7 | . | 7 | -13 | 0 | 5
Cc1ccccc1CN1CCCOCCS1(=O)=O | -17 | . | 3 | -6 | -7 | 9
O=C(CSc1nnc(-c2ccc(O)cc2)o1)Nc1cccc(O)c1 | 48* | . | -4 | 13 | -8 | 14
CN1C=CC=C/C1=C1\SC(=S)N(c2ccccc2)C1=O | -11 | -8 | 12 | 14 | 6 | 44*
Cc1ccc(Nc2nc(NCc3ccco3)c3ccccc3n2)cc1 | 71* | 20 | 5 | 10 | 1 | -413
CSc1ccc(C2NC(=O)c3ccccc3N2)cc1 (configuration not stated) | 51* | . | 13 | 17 | 7 | -483
COC(=O)c1c(NC(=O)COC(=O)CNC(=O)C2CCCCC2)sc(C)c1C | -17 | 3 | 4 | -15 | -5 | -6
COc1ccc(S(=O)(=O)Nc2ccccc2)cc1 | 22 | . | 3 | 0 | 6 | 7
CC(=O)Oc1cc2cccc(OC(C)=O)c(=O)c2c(OC(C)=O)c1OC(C)=O | 33 | 15 | -5 | 17 | 1 | 44*
Cc1nc(NC(=S)NC(=O)c2ccco2)sc1C(=O)N(C)C | -13 | . | -1 | -7 | 7 | 11
CO/N=C/C(=N\Nc1ccc(OC)cc1)C(=O)c1ccc(OC)cc1 | 0 | 2 | 1 | 0 | -1 | 51*
Cc1cc(C)c(C#N)c(SCc2cn3ccccc3n2)n1 | 1 | 68* | 1 | -2 | 2 | -2
CC1=NN(C(N)=S)C(=O)C1N=Nc1ccccc1O (configuration not stated) | -6 | . | -9 | 7 | -4 | 13
O=Nc1ccc(NO)c2ccccc12 | 71* | . | . | . | . | -14
Cc1cccc(NC(=O)c2nc[nH]c2C(=O)N[C@@H](CCCCNC(=O)OC(C)(C)C)C(=O)OC(C)(C)C)c1 | 51* | 10 | -8 | -8 | -13 | 7
